Screens from PubChem BioAssay.
GALC G270D act – raises human GALC G270D mutant activity in cells; Potency, µM (series often up to 57.5 µM), hits mostly activators; P54803; hit rate 0.1% among 45,000; 145M-Twi-hGALC-G270D cells (Twitcher mouse brain line with human GALC G270D), HMU-beta-Gal fluorescence, 48 h; also: nearly all actives have a fitted effect of over 65% in size
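Brain-derived Twitcher mouse 145M-Twi cells stably expressing human GALC-G270D or wild-type GALC, treated live, then residual GALC activity read by fluorescence of HMU-b-Gal substrate (0.1 mM final) in citrate-phosphate buffer pH 5.2 with sodium taurocholate. Signal increase indicates enhancement.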
NTMT1 inh – inhibitors of human N-terminal methyltransferase NTMT1; Q9BV86; NTMT1 MTase-Glo SAH luminescence, purified enzyme; Potency, µM (top dose mostly 114 µM), actives largely listed as inhibitors; hit rate 2.5% among 59,000; AID 1645870; also: nearly all actives have a fitted effect of over 65% in size
Target sequence (Q9BV86 whole entry, looked up): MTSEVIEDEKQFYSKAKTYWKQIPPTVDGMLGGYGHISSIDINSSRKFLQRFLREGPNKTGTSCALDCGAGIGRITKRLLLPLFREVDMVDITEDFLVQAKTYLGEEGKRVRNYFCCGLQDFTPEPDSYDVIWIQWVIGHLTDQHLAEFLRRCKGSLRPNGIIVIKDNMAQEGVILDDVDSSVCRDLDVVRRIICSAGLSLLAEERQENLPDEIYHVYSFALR
FH mod – Identification of activators of human fumarate hydratase by quantitative high-throughput screening; AID 1347055, 2019; FH coupled MDH/diaphorase resazurin fluorescence, 15 min; hit rate 0.22% among 54,000; Fumarate hydratase, mitochondrial (Homo sapiens), P07954; Potency, µM (titrated, usually from 79.9 µM), hits mostly inhibitors; also: the screen sought activators but most active calls are inhibition curves; nearly all actives have a fitted effect of over 45% in size
p53null 32C kill – selectivity test: cytotoxicity in p53 null cells, permissive temperature; H1299-neo p53 null cells, ATP luminescence, 24 h, 32C; Potency, µM (titrated, usually from 46.1 µM), actives largely listed as cytotoxic; AID 903; hit rate 0.62% among 55,000; also: nearly all actives have a fitted effect of over 55% in size
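AC50 values derive from Hill modelling of qHTS concentration-response data (up to 46 uM) in H1299-neo cells. Cells were treated 24 h at 32C following overnight attachment at 37C; viability was read as cellular ATP.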
p53null 39C tox – p53 null cell cytotoxicity, nonpermissive temperature; H1299 p53-null (neo) cells, 39C, ATPlite viability, 24 h; Potency, µM (highest dose often 46.1 µM), hits mostly cytotoxic; hit rate 0.97% among 55,000; also: nearly all actives have a fitted effect of over 50% in size
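Concentration-response (up to 46 uM) was run for 24 h at the nonpermissive 39C on H1299-p53A138V or H1299-neo cells. ATP content was measured with ATPlite luminescence. AC50 values were Hill-modeled after normalizing between DMSO and 100 uM tamoxifen killing.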
Hits are given with their value; n = inactive; u = inconclusive; x = no result given; ! = not active in a repeat; [ ] = dose if it differs, or a comment. The entries come from a sample that favours hits as a whole. Calls follow the shape of the dose curve; as a rule, active = well fitted curve in the direction sought with a large enough effect; inconclusive = small, poorly fitted or top-dose-only effect, or another doubt; inactive = no such curve, though single readings can be large; an effect the other way counts as inactive or inconclusive.

SMILES	GALC G270D act	NTMT1 inh	FH mod	p53null 32C kill	p53null 39C tox
CCOC(=O)c1c(NC(=O)c2ccc(S(=O)(=O)N(CC(C)C)CC(C)C)cc2)sc2c1CCN(CC)C2	n	89.1µM	n	n	n
Cc1ccc(-c2cc(C(=O)Nc3ccc(S(=O)(=O)NCc4nccs4)cc3)c3ccccc3n2)cc1C	x	n	x	x	x
CCN(CC)CCNC(=O)c1cc(-c2ccc(Br)s2)nc2ccccc12	n	u	n	n	25.1µM
Cc1ccc(O)cc1Nc1ccnc(Nc2cccc(C(N)=O)c2)n1	x	n	n	x	x
O=C(Nc1nc2nc(-c3ccccc3)cc(=O)n2[nH]1)c1ccc(Cl)cc1	n	50.1µM	n	n	n
CSc1cccc(NC(=O)c2ccc3c(c2)CCCN3S(C)(=O)=O)c1	n	n	n	12.6µM	u
CCOC(=O)C1CCN(C(=O)c2ccc3c(c2)sc2nc(-c4ccc(OC)cc4)cn23)CC1	n	89.1µM	n	n	n
CCCCCCCCCCCCCCCCCCNC(=O)OC1CCN(C(=O)OC[C@H](COC(=O)N(Cc2cccc[n+]2CC)C(=O)c2ccccc2OC)OC)CC1	n	50µM	n	x	x
CCN(C)S(=O)(=O)Nc1ccc(F)c(C(=O)c2c[nH]c3ncc(-c4cnc(C5CC5)nc4)cc23)c1F	x	n	x	x	x
COc1ccc(OC)c(NC(=O)c2cc3cc4ccc(C)cc4nc3s2)c1	n	n	n	n	n
Cc1ccc(NS(=O)(=O)c2cccc(C(=O)Nc3nc(-c4ccccc4)cs3)c2)cc1	x	n	x	x	x
NC[C@H]1O[C@@H](n2cnc3c(N)ncnc32)[C@H](O)[C@@H]1O	x	x	n	x	x
Cc1ccc(-c2cc(C(=O)N(C)c3ccccc3)c3ccccc3n2)cc1C	x	n	x	x	x
CCOc1ccc(N(CC)C(=O)c2cc3c(s2)-c2ccc(Cl)cc2SC3)cc1	n	n	n	n	10µM
CN1CCN(Cc2ccc(NC(=O)Nc3ccc(Oc4cc(NC(=O)C5CC5)ncn4)cc3)cc2C(F)(F)F)CC1	x	u	n	x	x
CC1(C)[C@H]2C[C@H](C/C=C\CCCC(=O)O)[C@@H](NC(=O)c3csc4ccc(O)cc34)[C@@H]1C2	x	n	n	x	x
Cc1ccc(NC2=CC(=O)C(=O)c3ccccc32)cc1	x	x	x	4µM	3.5µM
Cc1c(C(=O)OC[C@H]2CCCO2)[nH]c2c1C(=O)CC(c1ccco1)C2 (some centres not stated)	x	50.1µM	x	x	x
CCC(=C(c1ccccc1)c1ccc(OCCN(C)C)cc1)c1ccccc1	x	19.2µM	n	x	x
CN(C)CCOc1cc(NS(=O)(=O)c2c(Cl)cc(C(F)(F)F)cc2Cl)ccc1Cl	x	n	n	x	x
O=C(O)C1(Cc2cccc(Nc3nccs3)n2)CCC(Oc2cccc(Cl)c2F)CC1 (configuration not stated)	x	28.2µM	n	x	x
O=C(Nc1cccc(Cl)c1)c1c(NC(=O)C(F)(F)F)sc2c1CCCC2	n	8.91µM	u	u	u
COCCCNC(=O)c1[nH]c2cc(OC)ccc2c1Sc1ccc(C)cc1	n	u	n	n	15.8µM
COc1ccc2oc(=O)c(-c3nc4ccc(C)cc4[nH]3)cc2c1	n	n	n	n	n
CCOC(=O)C1CCN(c2cc3c(cc2NC(=O)c2ccc(Cl)cc2)n(C)c(=O)n3C)CC1	n	n	20µM	n	n
SMILES	GALC G270D act	NTMT1 inh	FH mod	p53null 32C kill	p53null 39C tox
CC(=O)c1ccc(N2CCN(S(=O)(=O)c3cc4c(cc3Cl)NC(=O)C4)CC2)cc1	x	n	x	x	x
CC(C)(O)/C=C1/C(=O)C(C)(C)C(=O)C(C)(C)C1(O)O[C@@H]1O[C@H](COC(=O)c2cc(O)c(O)c(O)c2)[C@@H](O)[C@H](O)[C@H]1O (some centres not stated)	x	n[12.6 µM]	n	x	x
CCCCN(CCCC)S(=O)(=O)c1ccc(C(=O)Nc2sc3c(c2C(N)=O)CCN(CC)C3)cc1	n	n	n	n	n
COc1cccc(NC(=O)c2c(C)oc3nc(C)nc(N4CCCC4)c23)c1	n	89.1µM	n	n	n
CC1=C(C(=O)Nc2ccon2)C2(CCCC2)N=C(Nc2nc3ccccc3o2)N1	x	n	x	x	x
CCN(CC)CCCCn1c(-c2ccccc2)nc2c(NCc3ccccc3)nc(C)nc21	x	89.1µM	x	x	x
O=C(Nc1ccc(Cl)cc1)N1CCC(c2ccccc2)C1 (configuration not stated)	n	n	n	3.98µM	u
Cc1noc(C)c1-c1ccc2ncnc(NCc3ccccc3C(F)(F)F)c2c1	x	n	x	x	x
Fc1ccc(Cc2cn3cc(-c4ccccc4)nc3s2)cc1	n	n	n	4.47µM	2µM
Cc1ccc(-c2cn3cccnc3n2)cc1NC(=O)Nc1ccc(F)cc1	n	n	n	n[9.22 µM]	n
O=C1CCCC2=C1C(c1cccnc1Cl)N=C(Nc1nc3ccccc3o1)N2 (configuration not stated)	x	n	x	x	x
CCC(=C(c1ccc(O)cc1)c1ccc(OCCNC)cc1)c1ccccc1	x	24.1µM	n	x	x
Cc1c(NS(C)(=O)=O)cccc1-c1nc2ccccc2s1	n	n	n	u	u
N#CC1=C(Nc2nc3ccccc3o2)OC2=C(C(=O)CCC2)C1c1[nH]ncc1Cl (configuration not stated)	x	n	x	x	x
CCS(=O)(=O)N1CCc2cc(C(=O)Nc3cccc(NC(C)=O)c3)ccc21	n	n	n	n	n
CC(C)C(=O)N1c2nc(-c3ccco3)nn2C2(CCCCC2)[C@@H]2CCCC[C@@H]21	n	89.1µM	n	n	n
Cc1ccc(NC2=C(Cl)C(=O)c3ccccc3C2=O)cc1	x	x	x	x	n
CCOC(=O)NNc1ccc(N(CC)CC(C)O)nn1 (configuration not stated)	n	28.2µM	n	x	x
COc1ccc(CCNC(=O)CCc2c(C)c3cc4c(C)coc4c(C)c3oc2=O)cc1OC	n	89.1µM	n	n	n
O=c1oc2c(O)c(O)cc3c(=O)oc4c(O)c(O)cc1c4c23	n	3.55µM!	n	x	x
Cc1ccc(OC(=O)c2cc(-c3ccc4c(c3)OCCO4)on2)c(C)c1	n	n	n	20µM	31.6µM
CN1CCN(c2nn3c(=O)c4ccccc4nc3s2)CC1	x	n	x	x	x
COc1cc2ncnc(Nc3ccc(F)c(Cl)c3)c2cc1NC(=O)C=CCN1CCCCC1	x	n	n	x	x
Clc1ccc(CSc2nc3ncccc3[nH]2)cc1	n	n	n	10µM	u
Cc1ccc(CNC(=O)Cn2ccn(-c3cc(C)cc(C)c3)c(=O)c2=O)cc1	n	n	n	n	n
O=C(Nc1cccnc1)c1ccco1	x	n	x	x	x
